# Assay outcomes deposited in PubChem BioAssay by National Center for Advancing Translational Sciences (NCATS).
# IL-1B inflam inh = inflammasome signaling inhibition, IL-1 beta readout; activity change, % at 57.5 µM; AID 743279; THP-1 LPS/ATP IL-1B secretion, AlphaLISA, 16 h; hits give low values; 360,000 tested, 4.7% active; in the data active means activity change below about -50%; inconclusive means mostly about -30% to -49%
#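 THP-1 cells pretreated 1 hr with compounds (up to 57.5 uM final), then stimulated with LPS (250 ng/mL final) plus ATP (1.25 mM final); secreted IL-1B measured by AlphaLISA after 16 hr, decreased signal indicating inhibition.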
# TDP1 cell CPT = DT40-hTDP1 cell growth loss with CPT; 420,000 tested, 12% active; Potency, µM (series often up to 46.2 µM), most hits filed as inhibitors; AID 686979; chicken DT40 Tdp1-/-;hTDP1 cells + 20 nM CPT, ATP luminescence, 48 h; further: nearly all actives have a fitted effect of over 55% in size
#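 Cell growth measured by CellTiter-Glo luminescence after a minimum 48 h, 37 C compound exposure with 20 nM CPT in Tdp1-knockout DT40 cells stably expressing hTDP1, seeded 400/well; qHTS titration format.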
# Gal4-VP16 FLuc = Gal4-VP16 reporter inhibition counter-screen | Drosophila S2 Gal4-VP16 UAS-luciferase, luminescence, 20 h | Potency, µM (series often up to 53.6 µM), hits mostly inhibitors | 310,000 tested, 3.5% active;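 further: Gal4-VP16 expression switched on by copper sulfate through the metallothionein promoter; nearly all actives have a fitted effect of over 50% in size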
# RORg inh = ROR gamma (mouse) transcription inhibition; P51450; Drosophila S2 Gal4-RORgamma UAS-luciferase reporter, 20 h; Potency, µM (top dose mostly 53.6 µM), hits mostly inhibitors; 310,000 tested, 5.4% active; further: nearly all actives have a fitted effect of over 60% in size
# Target sequence (P51450 whole entry, looked up, the tested form may be a part): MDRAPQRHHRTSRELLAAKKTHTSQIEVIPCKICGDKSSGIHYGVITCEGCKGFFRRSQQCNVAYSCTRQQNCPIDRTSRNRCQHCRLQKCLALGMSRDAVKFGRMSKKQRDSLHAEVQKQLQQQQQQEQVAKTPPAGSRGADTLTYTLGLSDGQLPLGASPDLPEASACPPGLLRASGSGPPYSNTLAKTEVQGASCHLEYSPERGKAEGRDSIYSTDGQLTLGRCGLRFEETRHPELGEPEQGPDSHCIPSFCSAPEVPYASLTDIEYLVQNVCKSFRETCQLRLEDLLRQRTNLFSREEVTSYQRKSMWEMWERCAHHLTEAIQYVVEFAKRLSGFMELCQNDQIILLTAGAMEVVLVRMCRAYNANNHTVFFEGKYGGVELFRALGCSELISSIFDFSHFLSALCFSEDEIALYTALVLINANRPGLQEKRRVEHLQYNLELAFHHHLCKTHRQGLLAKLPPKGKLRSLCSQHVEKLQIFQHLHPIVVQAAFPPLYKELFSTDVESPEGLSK
#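 Luminescence from a UAS-regulated Photinus luciferase reporter in stably transfected Drosophila Schneider cells is measured; decreased signal marks ROR gamma inhibition. Fusion expression is induced by 700 uM copper sulfate for 20 hr.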
# ELG1 DNA repair = ELG1-dependent DNA repair inhibition | 330,000 tested, 2.3% active | HEK293T ELG1-luciferase reporter, luminescence, 16 h; DNA damage induced by 5-fluorouridine | Potency, µM (doses to about 46.1 µM), hits mostly inhibitors; further: nearly all actives have a fitted effect of over 55% in size
#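 DMSO vehicle served as the neutral condition. Each well held 2,000 cells given 5-fluorouridine plus compound; after 16 hr at 37 °C/5% CO2, ONE-Glo was added and luciferase measured 30 min later.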
# DT40 TDP1 no CPT = qHTS for Inhibitors of human tyrosyl-DNA phosphodiesterase 1 (TDP1): qHTS in cells in absence of CPT | DT40 Tdp1-/- hTDP1 cells, no CPT, ATP luminescence, 48 h | 420,000 tested, 15% active | Potency, µM (series often up to 46.2 µM), usual class: inhibitors; further: nearly all actives have a fitted effect of over 55% in size
#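 Camptothecin absent (DMSO only). Human TDP1-complemented DT40 knockout cells, 400 cells/well, 37 °C for minimum 48 hr; ATP measured via CellTiter-Glo, 30 min dark incubation, luminescence.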
# A number is an active result; – = inactive; ? = inconclusive; · = not tested or not shown; [ ] = remark or other dose. A selection: hits, their analogues and other compounds. The true share with any hit is near 21%. Unless noted, the call rests on the fitted dose curve; in most records, active means well fitted curve in the direction sought with a large enough effect; inconclusive means small, poorly fitted or top-dose-only effect, or another doubt; inactive means no such curve, though single readings can be large; an effect the other way counts as inactive or inconclusive.
SMILES,IL-1B inflam inh,TDP1 cell CPT,Gal4-VP16 FLuc,RORg inh,ELG1 DNA repair,DT40 TDP1 no CPT
CCOc1ccc(C(C)=O)cc1COC(=O)c1ccccc1C(=O)N(C)Cc1ccccc1,?,18µM,·,·,?,7.3µM
CC(=O)c1cccc(NC(=O)c2ccc(N(Cc3ccc(C)cc3)S(C)(=O)=O)cc2)c1,–,16µM,–,–,?,?
COc1ccccc1N1CCN(Cc2nc(-c3ccc(F)cc3)oc2C)CC1,–,?,–,–,–,18µM
COc1ccc(NC(=O)c2oc3ccccc3c2NC(=O)C(C)(C)C)cc1,-55,?,–,–,?,?
CC1CCN(C(=O)Nc2cccc(NC(=O)N3CCC(C)CC3)c2)CC1,?,–,–,–[10 µM],–,5.2µM
COc1ccc(C2C(C(=O)c3ccco3)=C(O)C(=O)N2CC2CCCO2)c(OC)c1 (stereo unspecified),–,–,–,–,?,–
Cc1[nH]c2ccccc2c1/C=N/Nc1nc(Nc2ccccc2)nc(N2CCOCC2)n1,-80,8.2µM,–,?,23µM,6.5µM
CC(C)[C@H](NC(=O)[C@@H]1CSSC[C@H](NC(=O)[C@H](CC(=O)O)NC(=O)[C@H](C)NC(=O)[C@@H](NC(=O)CNC(=O)[C@H](C)N)[C@@H](C)O)C(=O)N[C@@H](Cc2ccccc2)C(=O)N[C@@H](Cc2c[nH]c3ccccc23)C(=O)N[C@@H](CCCCN)C(=O)N[C@@H](Cc2ccc(O)cc2)C(=O)N1)C(=O)O,·,·,–,–,·,·
O=C(Nc1ccc2oc(-c3ccncc3)nc2c1)c1ccc([N+](=O)[O-])o1,-91,2.9µM,–,–,?,5.8µM
CCc1cccc(NC(=O)CN(C)S(=O)(=O)c2ccc3c(c2)n(C)c(=O)c(=O)n3C)c1,·,–,·,·,·,–
C[C@H]1CN([C@@H](C)CO)C(=O)CCCn2nncc2CO[C@H]1CN(C)S(=O)(=O)c1ccc2ccccc2c1,–,?,·,·,·,23µM
Cc1ccc(CCNC(=O)C2CCN(S(=O)(=O)c3ccc4c(c3)NC(=O)CO4)CC2)cc1,–,?,–,–,–,?
Cc1ccc(-c2cnc3c(Nc4cccc(OC(F)(F)C(F)F)c4)nccn23)cc1,–,23.1µM,·,·,·,16.4µM
COc1ccc(-c2c(=O)n(OCc3ccccn3)c3ccccc3[n+]2[O-])cc1OC,–,–,–,–,13µM,?
CC1CCCN(S(=O)(=O)c2ccc3c(c2)OCCO3)C1 (stereo unspecified),–,–,·,·,·,?
Cc1ccsc1/C=N/NC(=O)c1sccc1C,–,?,?,7.9µM,?,?
COc1ccc(-c2c(-c3ccccc3OC)oc3ccccc23)cc1F,–,?,·,·,?,?
CCc1ccccc1NC(=O)CN(C)C(=O)COC(=O)c1ccco1,–,–,·,·,–,–
O=C(Cn1c(NCCCCl)nc2ccccc21)c1ccccc1,–,–,·,·,–,–
COc1cccc(C(=O)N(Cc2nc(-c3cccc(C)c3)no2)C(C)C)c1OC,–,?,–,–,?,18µM
COc1cc(-c2nc(C)cnc2C)cc2c1OCCN(C(=O)Cc1cc(OC)c(OC)c(OC)c1)C2,·,–[9.04 µM],·,·,·,–
Cc1sc2nc(CN(C(=O)NCc3ccccc3)C3CCCC3)[nH]c(=O)c2c1C,?,?,?,4.47µM,?,?
CCC(C)NC(=O)c1nn(-c2ccc(C)cc2)nc1CO (stereo unspecified),·,–,·,·,·,–
CCCCN(C=O)c1c(CC)nc2c(OCCn3cccc3)cccn12,–,?,·,·,·,23.1µM
COc1cccc(/C=C2\SC(=S)N(CCCC(=O)N3CCCCC3)C2=O)c1,–,?,13µM,4.5µM,–,?
SMILES,IL-1B inflam inh,TDP1 cell CPT,Gal4-VP16 FLuc,RORg inh,ELG1 DNA repair,DT40 TDP1 no CPT
COc1cc(OC)cc(-c2c(-c3ccsc3)c3cc(Br)ccc3n2C)c1,–,–,·,·,–,?
O=c1c2cccnc2[nH]c(=S)n1CCC1=CCCCC1,–,?,1.6µM,0.89µM,–,?
Cc1cc(C)nc(SCC(=O)N/N=C\C(Br)=C\c2ccccc2)n1,–,6.5µM,?,–,–,15µM
CCCCC(=O)N1CCN(c2nc3ccc(F)cc3s2)CC1,–,?,?,–,?,8.2µM
CCOC(=O)N1CCN(C(=O)CS(=O)(=O)c2cn(Cc3ccc(F)cc3)c3ccccc23)CC1,–,–,–,–,?,?
COc1ccc(/C=C/c2cc[n+](C(=O)Cc3ccccc3)cc2)cc1,-107.5,3.26µM,–,–,?,2.31µM
Cc1ccnc(NC(=O)CSc2ccccn2)c1,–,–,–,–,–,–
N#Cc1ccc(S(=O)(=O)N2CCCCC2c2cc(C(=O)Nc3cccc4c3CCCC4)no2)cc1 (stereo unspecified),–,?,·,·,·,?
COc1ccc(/C=C/C(=O)CC(=O)/C=C/c2cccc(O)c2OC)cc1O,·,6.6µM,–,6.3µM,·,3µM
O=c1oc2cc(O)ccc2cc1-c1nc(-c2ccc(Cl)c(Cl)c2)cs1,·,–,·,·,·,–
CCCc1cc(=O)[nH]c(-n2[nH]c3c(c2=O)CCCC3)n1,–,16.4µM,3.55µM,2.24µM,?,20.6µM
O=c1cnc2cnc(Oc3ccccc3)nc2n1C1CC1,·,–,–,–,·,–
COC(=O)c1cc(CNC(=O)c2ccncc2)cc(NC(=O)c2ccccc2Cl)c1,·,–[9.04 µM],·,·,·,–
O=c1c(-c2ccc(Cl)cc2)nc2cnc(N3CCNCC3)nc2n1CCc1ccccc1,·,12µM,–,–,·,18µM
CC(C)C[C@@H]1NC(=O)[C@H](CO)NC(=O)c2cc([N+](=O)[O-])cc(I)c2OCC[C@@H](C(N)=O)NC1=O,–,–,–,–,–,–
CC(=O)Nc1cccc(-c2ccnc3c2CC(C)(C(=O)Nc2ccc4c(c2)OCO4)O3)c1 (stereo unspecified),–,0.65µM,·,·,·,0.65µM
N[C@@]1(C(=O)O)CO[C@H]2[C@H](C(=O)O)[C@H]21,·,·,–,–,·,·
Cc1cccc(C)c1NC(=O)C(C)NCc1cccs1 (stereo unspecified),–,–,·,·,·,–
COc1ccc(OC)c(N2C(=NC(=O)C3CCCCC3)SC3CS(=O)(=O)CC32)c1 (stereo unspecified),–,–,–,–,–,–
COc1ccc(C)cc1NC(=O)CCCNC(=O)Cn1cnc2sc(C)c(C)c2c1=O,–,–,–,–,–,–
NS(=O)(=O)c1ccc(NC(=O)CN2CCN(S(=O)(=O)/C=C/c3ccccc3)CC2)cc1,–,–,–,–,–,–
CC(C)C[C@H](NC(=O)c1nc[nH]c1C(=O)N1CCC(C)CC1)C(=O)OCc1ccccc1,–,?,?,?,–,–
